Rows were chosen to be rich in hits. Some 6.9% of all compounds tested hit in one or more screens of this group.
VDR inh: Inhibitors of the vitamin D receptor (VDR): qHTS; AID 504847, 2011; Potency, µM, for the others: max response, negative = inhibition, usual class: inhibitors; 0.93% of 400,000 active; VDR-SRC2-3 peptide fluorescence polarization, 2 h; also: % is scaled to controls: 0 for no effect and ±100 for the full control effect
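Reagent solutions, kept cold and dark, are dispensed first; compounds are then pinned in at 23 nl, plates briefly spun, and incubated 2 h at ambient temperature. Inhibition of VDR–SRC2-3 peptide binding is read by fluorescence polarization.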
HP1b chromo inh: HTS for Inhibitors of HP1-beta Chromodomain Interactions with Methylated Histone Tails; Chromobox protein homolog 1 (Homo sapiens), P83916; AlphaScreen HP1-beta / biotin-H3K9me3 peptide binding; Potency, µM (doses to about 114 µM), for inactives: top-dose activity change, negative = inhibition, hits mostly inhibitors; 0.56% of 390,000 active; also: nearly all actives have a fitted effect of over 70% in size
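HP1-beta protein (50 nM final) preincubated 30 min at room temperature with biotinylated H3(1-18)K9me3 peptide (50 nM) in PBS pH 7.4, 0.01% Tween-20, then compound added for 30 min. AlphaScreen streptavidin donor/nickel chelate acceptor beads (10 ug/mL final), 30 min dark, luminescence read.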
PLK1 PBD block: qHTS for Inhibitors of PLK1-PDB (polo-like kinase 1 - polo-box domain): Primary Screen | 2.8% of 360,000 active | Serine/threonine-protein kinase PLK1 (Homo sapiens), P53350 | Plk1 PBD binding of FITC phosphopeptide, fluorescence polarization | Potency, µM, for inactives: max response, negative = inhibition, hits mostly inhibitors; also: series mostly up to about 57 µM; % is scaled to controls: 0 for no effect and ±100 for the full control effect; nearly all actives have a fitted effect of over 65% in size
JMJD2A Tudor inh: qHTS Assay for Inhibitors of JMJD2A-Tudor Domain. 4.4% of 390,000 active. AlphaScreen JMJD2A-Tudor / H3K4me3 peptide binding. Lysine-specific demethylase 4A (Homo sapiens), O75164. Potency, µM (series often up to 114 µM), for inactives: top-dose activity change, negative = inhibition, actives largely listed as inhibitors; also: % is scaled to controls: 0 for no effect and ±100 for the full control effect; nearly all actives have a fitted effect of over 50% in size
BAZ2B block: qHTS Assay for Inhibitors of BAZ2B; Bromodomain adjacent to zinc finger domain protein 2B (Homo sapiens), Q9UIF8; AlphaScreen BAZ2B-H3K14Ac peptide displacement; Potency, µM (series often up to 114 µM), for inactives: at the highest dose activity change, negative = inhibition, actives largely listed as inhibitors; 4.4% of 360,000 active; AID 504333, 2011; also: % is scaled to controls: 0 for no effect and ±100 for the full control effect; nearly all actives have a fitted effect of over 60% in size
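AlphaScreen luminescence quantifies BAZ2B engagement of H3K14Ac peptide; the protein and biotinylated peptide are both at 50 nM final, buffer PBS pH 7.4 with 0.01% Tween-20, all steps at room temperature.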
L3MBTL1 block: qHTS Assay for the Inhibitors of L3MBTL1. Lethal(3)malignant brain tumor-like protein 1 (Homo sapiens), Q9Y468. AlphaScreen L3MBTL1–H3K9me1 peptide binding. Potency, µM (doses to about 57.1 µM), for inactives: at the top dose activity, negative = inhibition, usual class: inhibitors. 0.66% of 230,000 active; also: % is scaled to controls: 0 for no effect and ±100 for the full control effect; nearly all actives have a fitted effect of over 60% in size
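First, the protein-peptide complex forms for 30 min at room temperature (L3MBTL1 50 nM, biotinylated H3K9me1 peptide 75 nM). Next, compounds are pin-transferred and incubated 30 min. Finally, AlphaScreen beads are added and read after 30 min.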
The depositor's hits bear a star; ? = inconclusive; nt = no result shown; ! = a repeat was not active; [ ] = remark or other dose. Calls follow the shape of the dose curve; as a rule, active = well fitted curve in the direction sought with a large enough effect; inconclusive = small, poorly fitted or top-dose-only effect, or another doubt; inactive = no such curve, though single readings can be large; an effect the other way counts as inactive or inconclusive. Potency is read from the fitted curve at half-maximal effect.

SMILES | VDR inh | HP1b chromo inh | PLK1 PBD block | JMJD2A Tudor inh | BAZ2B block | L3MBTL1 block
C#CCOc1ccc(OC)cc1C(c1c(C)[nH][nH]c1=O)c1c(C)[nH][nH]c1=O | ? | 5% | 21µM* | -14% | -3% | -1%
O=C(O)CC1OCC=C2CN3CCC45C6=CC(=O)C(=O)C([N+](=O)[O-])=C6NC4C1C2CC35 (configuration not stated) | 79µM* | 55% | ? | 2.5µM*! | ? | 25µM*
N#CC(C#N)=NNc1ccc(S(N)(=O)=O)cc1 | ? | 35µM* | 24µM* | -19%[11.4 µM] | ? | nt
O=C1NC(=O)C(=Cc2ccco2)C(=O)N1 | 4% | -34%[57 µM] | 4.7µM* | 45µM* | nt | nt
CCOc1ccc(C2c3c(-c4ccccc4O)n[nH]c3C(=O)N2Cc2ccncc2)cc1 (configuration not stated) | 19% | 25% | nt | ? | -30% | nt
Brc1ccc2[nH]cc(C=NN3CCCCCC3)c2c1 | -15% | ? | -8% | 50µM* | nt | nt
S=c1[nH]nc(-c2ccn[nH]2)n1-c1ccccc1Cl | 2% | ? | ? | 20µM* | 50µM* | -4%
C=CC[N+]1(C)CCC23c4c5ccc(O)c4O[C@H]2C(=O)CC[C@@]3(O)C1C5 (some centres not stated) | 4% | nt | nt | nt | nt | nt
COc1cc(/C=C2/C(=O)N(c3ccccc3)N=C2C)ccc1OS(=O)(=O)c1ccccc1 | nt | nt | nt | nt | 28µM* | ?
C[C@@H](Cc1cccc(C(F)(F)F)c1)NCCCc1ccccc1 | -20% | nt | nt | nt | nt | nt
CCN1C(=NCCCOC(C)C)N[C@@H](c2ccccc2)[C@H](C(=O)OC)[C@H]1C | -2% | 4% | -12% | ? | 8% | 4%
O=C(NC1CC1)c1cc(-c2ccco2)nc2ccccc12 | -11% | 18µM* | 21µM* | 8.9µM* | 10µM* | nt
CCC(=O)N1CCN(c2cc3c(cc2F)c(=O)c(C(=O)O)cn3CC)CC1 | 6% | 3% | 1% | 6.3µM* | nt | nt
O=C(c1ccco1)N1CCC2(CC1)CN(Cc1ccncc1)C2 | -9% | nt | nt | nt | nt | nt
COc1ccc(CCNc2nccn(-c3ccc(C)c(C)c3)c2=O)cc1OC | 3% | ? | nt | -25% | 45µM* | nt
CC(C)c1cccc(C(C)C)c1OC(=O)NC(=O)c1c(F)cccc1F | -17% | 45% | -7% | -20% | 2% | nt
CCOP(=O)(OCC)c1nc(-c2ccc(F)cc2)oc1NCc1ccccc1 | -21% | -7% | -16% | -12% | ? | -6%
CCCCCn1c(Sc2ccccc2)nc2c1c(=O)[nH]c(=O)n2C | ? | -14% | 30µM* | ? | -6% | 9%
NC(N)=Nc1ccc2[nH]c3c(c2c1)C[C@]1(O)[C@@H]2Cc4ccc(O)c5c4[C@]1(CCN2CC1CC1)[C@@H]3O5 | 6% | nt | nt | nt | nt | nt
Oc1ccc(Cl)cc1Sc1cc(Cl)ccc1O | 3% | 0%[57 µM] | ? | ? | nt | nt
C=C(C)C1CCC(C)=CC1c1c(OC)cc(C)cc1OC (configuration not stated) | 8% | nt | nt | nt | nt | nt
COc1ccc(NC(=O)N2CC[C@@]3(CCCN(C(=O)Oc4ccccc4)C3)C2)cc1 | 5% | nt | nt | nt | nt | nt
CC(=O)N1CCN(c2ccc([N+](=O)[O-])cc2C=C2C(=O)NC(=O)NC2=O)CC1 | 6% | 39% | ? | 0% | 13% | 8%
CN1C[C@H](CO)C=C2c3cccc4[nH]cc(c34)C[C@@H]21 | -5% | nt | nt | nt | nt | nt
CON(C)C(=O)Nc1ccc(Cl)cc1 | -5% | 14% | -8% | -9% | 5% | 0%
SMILES | VDR inh | HP1b chromo inh | PLK1 PBD block | JMJD2A Tudor inh | BAZ2B block | L3MBTL1 block
CCCn1c(C(C)C)n[nH]c1=S | -5% | 31% | -19% | ? | 3% | nt
CCOC(=O)CCCc1cc[c]([Sb](=[O])([OH])[OH])cc1 | ? | 1.3µM* | nt | 0.71µM* | nt | nt
CO/C1=C\C(C)=C\[C@@H](C)[C@@H](O)[C@H](C)C/C(C)=C/C=C/[C@H](OC)[C@H]([C@@H](C)[C@@H](O)[C@H](C)[C@H]2C[C@@H](O)[C@H](C)[C@@H](C(C)C)O2)OC1=O | -1% | nt | nt | nt | nt | nt
CC1(C)N(O)C2CCCCC2N1O (configuration not stated) | 8% | 48% | -2% | 2.8µM* | -9% | 14%
O=c1[nH]c(=S)n(C2CC2)c(O)c1C=NCc1cccnc1 | 0% | 29% | -5% | 28µM* | -4% | -5%
COc1ccc(OC)c(-n2c(O)c(/C=C3\C=Nc4ccccc43)c(=O)[nH]c2=O)c1 | -24% | 16% | 9.5µM* | -12% | -15% | nt
CN1CCN(c2ccc(Cl)cc2N)CC1 | -19% | 45% | -1% | -5% | 7% | 3%
OCC1CCCN2CCCCC12 (configuration not stated) | 12% | nt | nt | nt | nt | nt
CN1C(=O)C(=Cc2ccc(Sc3ccccc3)o2)C(=O)N(C)C1=S | -15% | ? | 2.7µM* | 50µM* | nt | nt
CCN(CC)CCCN=Cc1c(O)n(CCc2ccc(OC)c(OC)c2)c(=O)[nH]c1=O | 9% | 30% | -1% | -16% | 9% | 2%
Cc1nn(-c2ccccc2)c2c1C(c1ccc(F)cc1F)C(C#N)=C(N)O2 (configuration not stated) | ? | 0% | 21µM* | -36% | ? | -4%
Cc1cccc(-c2nc(CN3C(=O)CN=C(c4ccccc4)c4ccccc43)c(C)o2)c1 | -12% | -21% | nt | ? | 22µM* | nt
Cc1c(CCC(=O)N2CCCCC2)c(=O)oc2cc3occ(C(C)(C)C)c3cc12 | 1% | 17% | nt | ? | -4% | nt
CCCCC(=O)N/N=C/c1c(O)n(CCc2ccc(OC)c(OC)c2)c(=O)[nH]c1=O | -9% | 28% | -14% | 0% | 50µM* | -4%
CN(C)[C@@H](Cc1ccccc1)c1ccccc1 | 5% | nt | nt | nt | nt | nt
c1nc[n]([Sn]([CH]2CCCCC2)([CH]2CCCCC2)[CH]2CCCCC2)n1 | 50µM* | nt | nt | nt | nt | nt
CN1C[C@H](C(=O)N[C@]2(C)O[C@@]3(O)[C@@H]4CCCN4C(=O)[C@H](Cc4ccccc4)N3C2=O)C=C2c3cccc4[nH]cc(c34)C[C@H]21 | 14µM* | nt | nt | nt | nt | nt
